This note sets out measurements from PubChem BioAssay.

Measured potencies and affinities stand elsewhere. The source made the active and inactive calls. Cut-off not given; nearly all actives show IC50 up to about 0.91 µM.

The target of the assay is Calcium-dependent protein kinase 4 (Plasmodium falciparum (isolate 3D7)) (UniProt Q8IBS5). Briefly: PfCDPK4 kinase inhibitors, biochemical, TCAMS library (AID 1159588). The settings on record: recombinant PfCDPK4, Kinase-Glo ATP depletion luminescence. A general note: Kinase-Glo measures the ATP left after a reaction by luminescence.
Chain of Calcium-dependent protein kinase 4 (Plasmodium falciparum (isolate 3D7)) (Q8IBS5 whole entry, looked up): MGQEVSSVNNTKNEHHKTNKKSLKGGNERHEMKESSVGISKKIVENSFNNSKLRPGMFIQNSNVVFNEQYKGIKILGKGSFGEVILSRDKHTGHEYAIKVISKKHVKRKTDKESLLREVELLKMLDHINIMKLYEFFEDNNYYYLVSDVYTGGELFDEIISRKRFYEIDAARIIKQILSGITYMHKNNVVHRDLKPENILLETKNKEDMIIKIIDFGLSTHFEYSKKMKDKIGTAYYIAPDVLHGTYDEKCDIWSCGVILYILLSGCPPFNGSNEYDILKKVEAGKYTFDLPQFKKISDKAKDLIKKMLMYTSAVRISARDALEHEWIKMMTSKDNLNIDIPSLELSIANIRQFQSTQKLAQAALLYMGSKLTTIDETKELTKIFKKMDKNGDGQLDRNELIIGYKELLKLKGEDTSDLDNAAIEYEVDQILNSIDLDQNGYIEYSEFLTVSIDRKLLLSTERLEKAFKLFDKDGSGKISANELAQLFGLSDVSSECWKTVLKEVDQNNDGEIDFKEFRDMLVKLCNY
For `CCCCCCN1CCC(NCc2ccc(OCCN3CCCC3)cc2)CC1`, the result was inactive.

Turning to `Cc1cccc(CN2CCC(C(=O)Nc3ccc(-c4nc5ccccc5[nH]4)cc3)CC2)n1`, the outcome was inactive. As for `CC(C)c1ccc(N(CC(=O)N/N=C/c2ccc(C(F)(F)F)cc2)S(=O)(=O)c2ccc(C(F)(F)F)cc2)cc1`, the entry is “inactive”; as for `COc1ccc2nc(-c3cc(-c4ccc(NC(=O)C(C)C)cc4)cnc3N)[nH]c2c1`, “inactive”; as for `O=C(NCCCCN1CCC(c2ccc(Br)cc2)CC1)c1ccc(NC(=O)c2ccc(Cl)cc2)cc1`, “inactive”.

With `O=S(=O)(NCCN1CCCC1)c1cccc(-c2cccc(CNCc3ccsc3)c2)c1`, the outcome was inactive.

As to `CCc1cn2c3c(cc(C(=O)N[C@@H](Cc4ccccc4)[C@H](O)CNC4CCOCC4)cc13)N(C)S(=O)(=O)C2`, the result was inactive. For the molecule `COc1ccc(CNCc2ccc(-c3ccc(-c4nc5ccc(C(F)(F)F)cc5[nH]4)s3)cc2)cc1`, the result was inactive.

As to `COc1ccc(-c2nc(NC(=O)Cc3ccc4c(c3)OCCO4)sc2C)cc1`, the result was inactive. With `COC(=O)c1ccc2nc(-c3ccc(/C=C/C(=O)NCc4ccc(Cl)c(Cl)c4)cc3)[nH]c2c1`, the outcome was inactive. The entry for `N#Cc1cccc(Nc2nccc(NCC(O)c3cccc(C(F)(F)F)c3)n2)c1` (centres undefined) is “inactive”. The entry for `COc1cc(-c2nc(-c3ccccc3)c(-c3ccccc3)[nH]2)cc(OC)c1O` is “inactive”; for `N#Cc1cc(C(=O)c2cc(Cl)ccc2O)cn(-c2cccc(C(F)(F)F)c2)c1=O` it is “inactive”. As for `CC(C)CC1c2[nH]c3ccccc3c2CCN1C(=O)CCc1ccccc1` (centres undefined), the entry is “inactive”; as for `CCNC(C)(C)CN(Cc1ccc(-c2ccc(C(F)(F)F)cc2)cc1)C(=O)Cn1c(CCc2cccc(F)c2F)nc(=O)c2ccccc21`, “inactive”; as for `Cc1cc(N[C@@H](CC(C)C)C(=O)NCCc2ccccc2)nc(Nc2ccccc2)n1`, “inactive”. In the case of `O=C(Nc1ccc(N2CCN(Cc3ccccc3)CC2)cc1)c1cccs1`, the result was inactive.

Take `CCOC(=O)c1c(C)n(-c2ccc(Cl)cc2)c2ccc(OC(=O)C=Cc3ccccc3)cc12`: the result was inactive. As for `Cc1cccc2[nH]c(-c3ccc(-c4cccc(NC(=O)CCc5cnc[nH]5)c4)cc3)nc12`, the entry is “inactive”. The entry for `Cc1ccc(-c2nc3ccc(C(=O)NC4CCN(Cc5ccccc5)CC4)cc3[nH]2)cc1` is “inactive”; for `COc1ccc2nc(C)cc(N/N=C/C=C/c3ccccc3)c2c1` it is “inactive”.

In the case of `CC(=O)Nc1ccc(OCCCCN(Cc2ccccc2OC(F)(F)F)c2ccc(C(F)(F)F)c(C#N)c2)c(Cl)c1`, the result was inactive. Consider `Cc1ccc(Nc2nc(C)cc(NCc3ccc(-n4ccnc4)cc3)n2)cc1`, for which the result was inactive. As for `CCc1sc(N2CCN(C)CC2)nc1C(=O)NCCc1ccc(Cl)c(Cl)c1`, the entry is “inactive”. As to `COc1cc2nc(C)nc(Nc3cccc(Br)c3)c2cc1OC`, the result was inactive. As for `Oc1ccc(CCNc2nc(NCc3cccc(-c4cc(C(F)(F)F)ccc4Cl)c3)nc(N3CCNCC3)n2)cc1`, the entry is “inactive”. The entry for `CC1(C)N=C(N)N=C(N)N1OCOc1ccc(Cl)cc1` is “inactive”; for `O=C(/C=C/c1ccc(Cl)c(Cl)c1)NCCCCCN1CCCN(C(=O)Nc2ccc(C(F)(F)F)cc2)CC1` it is “inactive”.

On to `N#Cc1cccc(NC(=O)Nc2ccc3c(c2)CN(Cc2c[nH]c4ncccc24)C3)c1`, for which the result was inactive. The entry for `COC(=O)CNC(c1ccccc1)c1cc(Br)ccc1NC(=O)c1ccccc1Br` (centres undefined) is “inactive”. With `Nc1nc(N)c2c(ccc3c2ccn3CCCC2CCCNC2)n1` (centres undefined), the outcome was inactive. The entry for `COc1ccc(C(=O)Nc2ccc(-c3ccc([N+](=O)[O-])cc3)cc2)cc1CCCN(C)C` is “inactive”; for `Cn1c(-c2ccccc2)cc2c3c(N)nc(N)nc3ccc21` it is “inactive”. The entry for `Fc1cccc(CNc2ncc(-c3ccsc3)c(-c3nccs3)n2)c1` is “inactive”; for `c1ccc(Oc2ccc(Nc3ccnc4cc(-c5cccc(CNCCN6CCOCC6)c5)ccc34)cc2)cc1` it is “inactive”. Regarding `CCOc1ccc(C(C)NC(=O)c2cc(Cl)ccc2OC)cc1OCC` (centres undefined), the outcome was inactive.

For `CN1CCCC(CN2CCN(Cc3ccc(-c4ccc(-c5nc6ccccc6[nH]5)s4)cc3)CC2)C1` (centres undefined), the outcome was inactive.

With `N#Cc1ccc(N(CCOc2ccc(Cl)cc2)Cc2ccccc2C(F)(F)F)cc1C(F)(F)F`, the outcome was inactive. The entry for `Cc1cc(NC2CCCC2)nc(Nc2ccccc2F)n1` is “inactive”.
